These results are taken from PubChem BioAssay.

Structures are written as SMILES. Active and inactive are the calls of the source. Unless noted, the rule behind the calls is not given here.

The test system of assay [1] is Wnt5a (protein binding on small-molecule microarray). The assay can be described thus: Wnt5a binders on small-molecule microarray, primary screen, biophysical, 635/667 nm fluorescence (AID 1142).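 Note: fluorescence read at 667 nm with signal to noise per printed feature.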 The settings on record: 635 nm fluorescence, higher = more signal.
Assay [2] can be described thus: cell viability in Huh7 cells, primary screen, cytotoxicity control for HCV replication inhibitor project, CellTiter-Glo luminescence, basal, 48 h (AID 1143).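 Note: Huh7 hepatoma cells carrying a hepatitis C replication reporter with no stimulus; test concentration not given here.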 The settings on record: Huh7 HCV replicon, higher = more signal, called active from +8 up or from −8 down. On the technique in general: In ATP-based viability assays light output follows the ATP content of the culture.

Assay [3] in a line: P. aeruginosa biofilm formation inhibitors, primary screen, PAO1 strain, BacTiter-Glo luminescence, LB-PBS (AID 1144). The settings on record: 12 h, higher = more signal.
The nature of assay [4]: CREB reporter modulators without forskolin, primary screen, cell-based, PC12, CRE-LacZ reporter, unstimulated (AID 1145). The settings on record: no forskolin, luminescence, 4.5 h, higher = more signal, called active from +8 up or from −8 down.
Assay [5] can be described thus: CREB reporter modulators under forskolin, primary screen, cell-based, PC12, CRE-LacZ reporter, forskolin-stimulated (AID 1146).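 Note: PC12 cells with 6xCRE LacZ reporter stimulated by forskolin 10 µM; beta-galactosidase reporter signal reflecting CREB driven transcription.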 The settings on record: luminescence, 4.5 h, higher = more signal, called active from +8 up or from −8 down.
Assay [6] has as its target Streptavidin (Streptomyces avidinii) (UniProt P22629). The assay can be described thus: streptavidin binders on small-molecule microarray, primary screen, artefact control for SMM compound annotation, biophysical, 635/667 nm fluorescence (AID 1147).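 Note: signal reflects streptavidin binding to arrayed compounds as a control protein.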 The settings on record: streptavidin binding, higher = more signal.
Assay [7] in a line: small-molecule binders of probe aInhba, primary screen, biochemical, small-molecule microarray, 635/667 nm fluorescence (AID 1148).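 Note: score merges 667nm spot fluorescence with signal-to-noise for antibody binding to printed compounds.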 The settings on record: higher = more signal.
In assay [8] the target is Torsin-1A (Homo sapiens) (UniProt O14656). The assay can be described thus: torsin A binders from cell lysate, primary screen, small-molecule microarray, wild-type, 635/667 nm (AID 1149). The settings on record: COS7 hTOR1A-WT lysate, 635 nm fluorescence, higher = more signal.
Chain of Torsin-1A (Homo sapiens) (O14656 whole entry, looked up): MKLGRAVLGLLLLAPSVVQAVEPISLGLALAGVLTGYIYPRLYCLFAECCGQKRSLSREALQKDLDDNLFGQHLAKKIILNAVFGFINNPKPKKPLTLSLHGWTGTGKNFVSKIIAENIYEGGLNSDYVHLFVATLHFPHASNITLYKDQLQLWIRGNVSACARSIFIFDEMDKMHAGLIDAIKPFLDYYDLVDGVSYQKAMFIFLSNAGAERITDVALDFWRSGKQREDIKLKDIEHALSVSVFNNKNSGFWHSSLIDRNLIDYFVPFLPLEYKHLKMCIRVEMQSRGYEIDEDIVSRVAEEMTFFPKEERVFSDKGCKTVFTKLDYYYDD
Assay [9] shares this target. The assay can be described thus: small-molecule binders of mutant TOR1A in lysate, primary screen, cell lysate, small-molecule microarray, COS7 lysate, 635/667 nm fluorescence (AID 1150).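 Note: score pools 667 nm emission and signal to noise measuring lysate protein binding.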 The settings on record: COS7 hTOR1A mutant lysate, 635 nm fluorescence, higher = more signal.
For assay [10], the system named is Sonic hedgehog protein (Shh). The assay can be described thus: small-molecule binders of Shh protein, primary screen, biochemical, small-molecule microarray, 635/667 nm fluorescence (AID 1151).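 Note: Shh protein binding to compounds spotted on small-molecule microarray slides; score combines spot fluorescence intensity with signal-to-noise across triplicate slides.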 The settings on record: small-molecule microarray binding, 635 nm fluorescence; higher = more signal.
Assay [11] can be described thus: E. coli DRC41 culture turbidity changes, primary screen, E. coli filamentation inducer project, strain DRC41, OD650, 48 h (AID 1152).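 Note: E. coli MC1000 strain DRC41 lacking acrAB efflux pump and sulA.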 The settings on record: E. coli DRC41 (acrAB sulA), higher = more signal, called active from +8 up or from −8 down.
Assay [12] can be described thus: small-molecule binders of probe aLefty1, primary screen, biochemical, small-molecule microarray, 635/667 nm fluorescence (AID 1153).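 Note: score merges spot fluorescence with signal-to-noise ratio from the scanned slide images.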 The settings on record: higher = more signal.
Assay [13] in a line: PSAC antagonists in infected red cells, primary screen, cell-based, P. falciparum Indochina, OD700, 1 h (AID 1154). The settings on record: P. falciparum Indochina infected RBC osmotic lysis, higher = more signal, called active from +8 up or from −8 down.
The nature of assay [14]: PSAC antagonists in infected red cells, primary screen, cell-based, P. falciparum Indochina, OD700, 2 h (AID 1155).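 Note: lysis reports solute entry through the parasite surface anion channel PSAC; channel blockers reduce lysis of infected cells.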 The settings on record: P. falciparum Indochina infected erythrocytes, osmotic lysis OD700; higher = more signal, called active from +8 up or from −8 down.
Assay [15] is described as follows: osmotic lysis modulators in infected erythrocytes, primary screen, PSAC antagonist project, cell-based, P. falciparum Indochina, OD700, 3 h (AID 1156). The settings on record: higher = more signal, called active from +8 up or from −8 down.
The nature of assay [16]: PSAC antagonists in infected red cells, primary screen, cell-based, P. falciparum Indochina, OD700, 18 h (AID 1157). The settings on record: P. falciparum Indochina infected erythrocytes, osmotic lysis OD700, 18 h; higher = more signal, called active from +8 up or from −8 down.
A short description of assay [17]: modulators of S6 phosphorylation in cells, primary screen, cell-based, A549, cytoblot, luminescence, serum-stimulated (AID 1158).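 Note: serum-stimulated A549 lung adenocarcinoma cells; signal is phosphorylated S6 detected by cytoblot immunostaining with HRP secondary.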 The settings on record: A549 phospho-S6 cytoblot, 5 h, higher = more signal.
The target in assay [18] is NADPH oxidase 2 (Homo sapiens) (UniProt P04839). The assay can be described thus: NOX2-dependent H2O2 signal modulators, primary screen, NOX inhibitor project, cell-based, HEK293-NOX2, PMA-stimulated, Amplex Red fluorescence (AID 1159). Note: test concentration not given here. The settings on record: 45 min, higher = more signal, called active from +8 up or from −8 down.
Chain of NADPH oxidase 2 (Homo sapiens) (P04839 whole entry, looked up): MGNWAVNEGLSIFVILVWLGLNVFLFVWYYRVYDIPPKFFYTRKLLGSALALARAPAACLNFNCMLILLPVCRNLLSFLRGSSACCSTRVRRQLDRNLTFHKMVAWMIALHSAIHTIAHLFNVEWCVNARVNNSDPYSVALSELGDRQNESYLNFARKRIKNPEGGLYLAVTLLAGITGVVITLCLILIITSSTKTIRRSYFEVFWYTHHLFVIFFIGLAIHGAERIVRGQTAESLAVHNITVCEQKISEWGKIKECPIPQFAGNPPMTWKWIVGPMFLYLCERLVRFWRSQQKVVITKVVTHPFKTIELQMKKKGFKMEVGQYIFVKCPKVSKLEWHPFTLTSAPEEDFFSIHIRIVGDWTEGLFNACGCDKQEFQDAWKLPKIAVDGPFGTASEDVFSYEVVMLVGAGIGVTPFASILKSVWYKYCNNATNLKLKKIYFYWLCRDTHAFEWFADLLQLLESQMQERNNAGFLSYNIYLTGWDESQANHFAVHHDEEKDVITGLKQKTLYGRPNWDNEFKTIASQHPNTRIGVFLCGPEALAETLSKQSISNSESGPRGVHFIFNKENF
Assay [19] concerns the target NADPH oxidase 4 (Homo sapiens) (UniProt Q9NPH5). The assay can be described thus: NOX4-dependent H2O2 signal modulators, primary screen, NOX inhibitor project, cell-based, HEK293-NOX4, tetracycline-induced, Amplex Red fluorescence (AID 1160). The settings on record: 45 min, higher = more signal, called active from +8 up or from −8 down.
The target in assay [20] is NADPH oxidase 5 (Homo sapiens) (UniProt Q96PH1). The assay can be described thus: NOX5-dependent H2O2 signal modulators, primary screen, NOX inhibitor project, cell-based, HEK293-NOX5, Amplex Red fluorescence (AID 1161). The settings on record: HEK293-NOX5, ionomycin, 45 min, higher = more signal.
Chain of NADPH oxidase 5 (Homo sapiens) (Q96PH1 whole entry, looked up): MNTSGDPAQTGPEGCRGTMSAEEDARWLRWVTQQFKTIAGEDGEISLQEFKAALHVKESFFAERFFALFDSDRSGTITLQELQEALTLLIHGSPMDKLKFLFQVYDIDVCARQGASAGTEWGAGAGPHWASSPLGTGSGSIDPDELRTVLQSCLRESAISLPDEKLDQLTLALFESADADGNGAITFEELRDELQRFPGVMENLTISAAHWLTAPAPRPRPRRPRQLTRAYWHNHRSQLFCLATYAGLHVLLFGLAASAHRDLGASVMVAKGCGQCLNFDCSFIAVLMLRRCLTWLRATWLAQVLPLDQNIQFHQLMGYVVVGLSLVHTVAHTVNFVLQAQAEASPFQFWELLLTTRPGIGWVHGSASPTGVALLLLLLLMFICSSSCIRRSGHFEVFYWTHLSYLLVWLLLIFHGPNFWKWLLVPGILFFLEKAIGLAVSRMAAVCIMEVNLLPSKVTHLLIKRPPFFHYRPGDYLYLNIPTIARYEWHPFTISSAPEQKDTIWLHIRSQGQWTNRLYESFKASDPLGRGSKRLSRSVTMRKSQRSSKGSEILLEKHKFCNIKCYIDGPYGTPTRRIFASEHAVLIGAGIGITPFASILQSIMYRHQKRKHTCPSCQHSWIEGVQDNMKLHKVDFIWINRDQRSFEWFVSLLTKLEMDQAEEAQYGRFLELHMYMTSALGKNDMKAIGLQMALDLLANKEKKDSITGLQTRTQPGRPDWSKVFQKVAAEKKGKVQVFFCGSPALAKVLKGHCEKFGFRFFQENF

Chain of NADPH oxidase 4 (Homo sapiens) (Q9NPH5 whole entry, looked up): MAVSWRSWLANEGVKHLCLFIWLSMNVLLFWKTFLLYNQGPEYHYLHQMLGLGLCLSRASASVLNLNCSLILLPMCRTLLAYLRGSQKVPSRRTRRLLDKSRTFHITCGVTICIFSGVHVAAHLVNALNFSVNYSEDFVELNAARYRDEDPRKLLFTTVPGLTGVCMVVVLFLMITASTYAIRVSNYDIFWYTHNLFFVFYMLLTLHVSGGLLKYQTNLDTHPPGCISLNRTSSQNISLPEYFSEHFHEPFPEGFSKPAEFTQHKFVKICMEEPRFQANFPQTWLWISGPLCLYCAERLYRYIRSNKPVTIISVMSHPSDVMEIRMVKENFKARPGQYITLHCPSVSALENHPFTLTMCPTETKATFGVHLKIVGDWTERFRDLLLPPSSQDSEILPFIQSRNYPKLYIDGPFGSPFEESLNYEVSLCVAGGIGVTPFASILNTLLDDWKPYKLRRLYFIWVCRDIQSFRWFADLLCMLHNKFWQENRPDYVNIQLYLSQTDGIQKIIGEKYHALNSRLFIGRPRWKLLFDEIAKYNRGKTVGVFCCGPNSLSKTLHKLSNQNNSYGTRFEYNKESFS
Chain of Streptavidin (Streptomyces avidinii) (P22629 whole entry, looked up): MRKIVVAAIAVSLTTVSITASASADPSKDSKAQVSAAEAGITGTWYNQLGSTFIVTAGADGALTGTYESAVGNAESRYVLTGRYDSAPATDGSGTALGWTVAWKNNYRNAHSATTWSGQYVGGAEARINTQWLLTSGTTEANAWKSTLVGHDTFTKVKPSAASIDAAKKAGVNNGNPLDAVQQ

For `C=C(COC)C(=O)CC[C@H](OC(=O)c1cccnc1)c1ccc(CO)o1`, the composite z-score in [1] is 0.196; in assay [6], -0.184; in assay [7] it was 0.13; in assay [8] it was 2.19; in [9], -0.0291; in assay [10], 1.41. Further, the composite z-score in assay [12] was -0.147. In addition, the z-score in assay [2] is -0.319 (inactive); in [3], 0.312 (inactive); in assay [4], 0.522 (inactive); in assay [5], 0.756 (inactive); in assay [11], -0.471 (inactive); in assay [13], 0.904 (inactive). In addition, the z-score is 0.0112 (inactive) in [14]; -0.376 (inactive) in assay [15]; 0.063 (inactive) in [16]; -0.262 in assay [17]; 0.337 (inactive) in assay [18]; -0.159 (inactive) in assay [19]. Moreover, in assay [20], the z-score was found to be 0.221.
With `CC(C)(C)OC(=O)CC[C@]12N=C(c3ccc(OCCCO)cc3)O[C@H]1c1ccccc1N(Cc1ccccc1)C2=O`, the composite z-score in [1] was 0.154; in [6] it was -0.12; in assay [7] it was 0.225; in assay [8] it was 0.553; in assay [9] it was 1.63; in assay [10], 1.12. The compound also returned a composite z-score in [12] of 0.848. Moreover, the z-score was -3.76 (inactive) in [2]; 1.18 (inactive) in assay [3]; 0.951 (inactive) in [4]; -0.746 (inactive) in assay [5]; 0.617 (inactive) in [11]; 27 (active) in assay [13]. Besides, the z-score was 28.2 (active) in assay [14]; 4.42 (inactive) in assay [15]; 2.09 (inactive) in [16]; 0.34 in [17]; 3.89 (inactive) in [18]; 0.102 (inactive) in [19]. The compound further yielded a z-score in [20] of -1.71.
On to `C[C@@]12COC[C@]13C=C(Br)[C@H](C2)[C@@]1(CO1)C3=O`, for which the composite z-score is -0.329 in assay [1]; -0.875 in assay [6]; -0.0966 in assay [7]; -1.76 in [8]; -0.55 in assay [9]; -0.3 in assay [10]. This compound came in with a composite z-score in assay [12] of -0.0003. For the same compound, the z-score in assay [2] was 0.603 (inactive); in [3] it was 0.708 (inactive); in [4] it was 0.769 (inactive); in assay [5], 1.51 (inactive); in assay [11] it was -0.745 (inactive); in assay [13], -0.526 (inactive). The z-score is -0.0824 (inactive) in assay [14]; -0.347 (inactive) in assay [15]; -0.161 (inactive) in assay [16]; -0.788 in assay [17]; 0.51 (inactive) in assay [18]; 0.527 (inactive) in assay [19]. Also, the z-score in assay [20] is 0.119.
Consider `NCCCCCNC(=O)[C@H]1C[C@H]2C(=O)N[C@@H](Cc3ccccc3)C(=O)N2[C@H]1c1ccc(O)cc1`, for which the composite z-score was found to be 0.234 in [1]; 1.13 in assay [6]; 0.641 in [7]; 0.756 in [8]; 0.842 in [9]; 0.313 in assay [10]. Also, the composite z-score in [12] was 1.01. Besides, the z-score in [2] is 0.169 (inactive); in [3], -0.0304 (inactive); in assay [4] it was 0.0124 (inactive); in assay [5], -0.622 (inactive); in assay [11], 0.097 (inactive); in [13] it was 3.38 (inactive). In addition, the z-score in assay [14] is 0.288 (inactive); in assay [15], 1.54 (inactive); in assay [16] it was 0.204 (inactive); in assay [17], 0.0042; in assay [18] it was 0.354 (inactive); in assay [19], -0.384 (inactive). Also, the z-score in assay [20] is -0.912.
For the compound `C=C(/C(=C/C[C@@H](OC(=O)c1ccncc1)c1cccc(OCCO)c1)c1cnc2ccccc2c1)C(C)C`, the composite z-score worked out at 0.782 in assay [1]; 1.62 in assay [6]; 0.0422 in [7]; 0.199 in assay [8]; 0.128 in assay [9]; 2 in assay [10]. Moreover, the composite z-score in assay [12] turned out to be 0.13. The z-score in assay [2] was -2.31 (inactive); in assay [3], -0.454 (inactive); in assay [4] it was 1.69 (inactive); in assay [5] it was 0.628 (inactive); in assay [11], 0.172 (inactive); in [13] it was 13.7 (active). Further, the z-score was 1.86 (inactive) in assay [14]; 1.32 (inactive) in [15]; 0.897 (inactive) in assay [16]; 0.199 in assay [17]; -1.34 (inactive) in assay [18]; -0.507 (inactive) in [19]. Further, the z-score in assay [20] is -0.782.
